Compound activity (PubChem BioAssay)
aSyn rescue – rescues yeast growth from alpha-synuclein toxicity | Yeast expressing alpha-synuclein, growth rescue, BacTiter-Glo, 24 h | 370,000 tested, 0.14% active | Potency, µM (doses to about 46.1 µM), usual class: activators; further: nearly all actives have a fitted effect of over 65% in size
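Screening used galactose-induced yeast with toxic alpha-synuclein levels, exposed to compound for 24 hr at 30 deg C. Cell growth, read with BacTiter-Glo luminescence, gave the measured signal.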
TDP-43 yeast inh – rescues yeast growth from TDP-43 toxicity; TDP-43 expressing yeast growth rescue, BacTiter-Glo, 24 h; Potency, µM (highest dose often 46.1 µM), actives largely listed as activators; 410,000 tested, 1.8% active; AID 652104; further: nearly all actives have a fitted effect of over 50% in size
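Cell-based yeast growth screen: TDP-43 expression induced in galactose, inoculum OD600=0.02 after raffinose pregrowth to mid-log. Read-out BacTiter-Glo luminescence at 24 hr, 30 deg C; inhibition of toxicity seen as signal increase.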
Abeta rescue – restores growth of yeast expressing A-beta42 peptide; yeast expressing A-beta42, growth rescue, OD600, 48 h; response scale: 0% DMSO, 100% iron-clioquinol control; Potency, µM (doses to about 46.1 µM), most hits filed as activators; 410,000 tested, 0.063% active; further: nearly all actives have a fitted effect of over 55% in size
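Growth rescue measured by 600 nm absorbance after 48 h yeast culture at 30 C with compound. Values normalized between DMSO and an equimolar ferric chloride plus clioquinol control.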
FUS yeast rescue – suppressors of FUS proteinopathy in yeast; AID 1347120; S. cerevisiae FUS-expressing, growth rescue, OD600, 24 h; Potency, µM (highest dose often 76.6 µM), hits mostly activators; 390,000 tested, 0.24% active; further: nearly all actives have a fitted effect of over 55% in size
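FUS-expressing yeast, raffinose-pregrown, induced in 2% galactose minimal medium at OD 0.005; compounds in a dilution series, 24hr at 30C. Growth restoration read as absorbance at 600 nm. CP55940 positive control, DMSO negative.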
Mito fusion yeast – mitochondrial division inhibition or fusion activation; S. cerevisiae fusion-defective mutant growth rescue, CellTiterGlo 48 h; Potency, µM (doses to about 46.1 µM), actives largely listed as activators; 320,000 tested, 0.23% active; AID 485298; further: nearly all actives have a fitted effect of over 45% in size
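Yeast fusion mutant, YPEG (non-fermentable carbon), compound, 48 h at 37C non-permissive; CellTiterGlo added, 10 min RT, luminescence read. Rescued growth = division inhibition.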
A number is an active result; n = inactive; u = inconclusive; x = no result given; ! = repeats disagree; [ ] = remark or other dose. Shown are actives, neighbours in structure and some others; about 2.2% of the full set was active somewhere. The call rests on the fitted dose curve; in most records, active means well fitted curve in the direction sought with a large enough effect; inconclusive means small, poorly fitted or top-dose-only effect, or another doubt; inactive means no such curve, though single readings can be large; an effect the other way counts as inactive or inconclusive.

SMILES	aSyn rescue	TDP-43 yeast inh	Abeta rescue	FUS yeast rescue	Mito fusion yeast
CCOc1ccc(NC(=O)CSCc2cnn(-c3ccccc3)c2-n2cccc2)cc1	n	20µM	n	n	n
Cc1ccc(C(C)NC(=S)NC2CCCCC2)c(C)c1 (configuration not stated)	n	n	11.2µM	n	n
COc1ccc(CCNc2ncnc3c2cnn3-c2ccc(C)c(Cl)c2)cc1	x	n	n	n	x
COc1cccc(C2CC(=O)Nc3cc4c(cc32)CCC4)c1 (configuration not stated)	u	n	n	n	u
c1ccc(-c2cc(CSc3nc4ccccc4[nH]3)on2)cc1	n	20µM	n	n	n
O=C(CCc1nc2cccnc2n1Cc1cccs1)Nc1cccc(C(F)(F)F)c1	x	25µM	u	n	x
Cc1cc2n(n1)C(c1c[nH]c3ccccc13)Nc1ccccc1-2 (configuration not stated)	n	7.9µM	n	x	u
NC(=O)NOCc1ccc(Cl)cc1Cl	n	n	n	n	n
Cc1csc(NC(=O)Cc2ccc(Br)cc2)n1	n	10µM	n	n	n
CCOc1ccccc1C(=O)Nc1cc2c(cc1N1CCCCC1)n(C)c(=O)n2C	x	32µM	n	n	x
COc1ccc(-c2n[nH]c(C)c2-c2cnn(-c3ccccc3)c2)c(O)c1	n	22µM	n	u	u
CN(C(=O)COC(=O)c1ccccc1Nc1ccccc1)c1c(N)n(Cc2ccccc2)c(=O)[nH]c1=O	n	n	n	35.5µM	n
O=C(Cn1cc(S(=O)(=O)c2ccc(F)cc2)c(=O)c2cc3c(cc21)OCO3)Nc1ccccc1	x	n	n	n	x
Cc1sc2ccccc2[n+]1CCCC[n+]1c(C)sc2ccccc21	n	x	x	x	x
COc1ccc(NC(=O)C(c2ccc(OC)cc2)N(C)C(=O)Cc2cccs2)cc1 (configuration not stated)	n	u	n	n	n
Cc1ccc(NC(=O)/C(C#N)=C/c2cc(C)n(-c3ccc(Br)cc3)c2C)cc1C	x	4µM	n	u	x
Cc1ccc(-c2noc(CSc3nnc(C)n3-c3ccc(C)c(C)c3)n2)cc1	x	35.5µM	n	n	x
C/C(=N\NC(=O)c1nnn(-c2nonc2N)c1C(C)C)c1cc(C)sc1C	n	n	n	n	32µM
CCn1c(/C=C\c2ccccc2C)nc2ccccc2c1=O	n	22.4µM	n	n	n
O=C(Nc1ccccc1Cl)C1CCCN(c2ncnc3c2nc2n3CCCCC2)C1 (configuration not stated)	n	14µM	n	n	n
CCCCCCCNC1=CC(=O)CC(c2ccccc2)C1 (configuration not stated)	n	20µM	n	n	n
O=C(N/N=C/c1ccccn1)c1sc2ccccc2c1Cl	3.2µM	u	u	n	n
O=C(Nc1cccnc1)c1ccc(C(=O)Nc2cccnc2)cc1	n	n	n	n	n
Cc1nc2ccc(S(=O)(=O)NCC(=O)NCc3ccc(F)cc3)cc2s1	x	x	x	n	x
CN(C1CCCCC1)S(=O)(=O)c1ccc(SCC(=O)C(C)(C)C)nc1	u	20µM	n	n	x
SMILES	aSyn rescue	TDP-43 yeast inh	Abeta rescue	FUS yeast rescue	Mito fusion yeast
CCc1ccc2[nH]c(=O)c(C3C(C#N)=C(N)Oc4c3ccc3cccnc43)cc2c1 (configuration not stated)	n	n	n	25.1µM	n
COc1ccccc1N1CCN(C(=O)Cc2ccc(Cl)cc2)CC1	n	n	n	n	n
COc1ccccc1N1CCN(C(=O)c2cc(C3CC3)on2)CC1	n	12.6µM	n	n	n
O=C(O)c1ccc(-n2nc(C(F)(F)F)c3c2CCCC3)cc1	n	15.8µM	n	n	n
Cc1ccccc1Nc1nc(N)nc(CSc2nnc(C)n2C)n1	n	n	n	n	n
Cc1ccsc1CN(C(=O)COc1cccc(C)c1C)C1CCS(=O)(=O)C1 (configuration not stated)	x	n	n	n	x
O=S(=O)(c1ccc2c(c1)OCO2)N1CCN(c2nnnn2-c2ccccc2)CC1	n	n	n	n	5µM
CCOc1ccccc1CNC(=O)c1[nH]c2ccccc2c1Sc1ccccc1	x	n	n	n	x
O=C(Nc1ncc2c(n1)-c1ccccc1CC2)c1ccc(Cl)cc1	n	n	n	n	n
Cc1cc(N2CCN(c3ccccc3)CC2)nc(-c2ccccc2O)n1	n	18µM	n	n	n
COc1ccc(NC(=O)CCS(=O)(=O)c2nc(-c3ccc4c(c3)OCO4)cc(C(F)(F)F)n2)cc1	x	u	n	n	x
O=C(CCc1ccccc1)N1CCc2c([nH]c3ccccc23)C1c1ccc(F)cc1 (configuration not stated)	x	n	n	u	x
Cc1cccc(C)c1Nc1nn2c(=O)c3cc4c(cc3nc2s1)OCO4	x	u	n	n	x
CNC(=S)NNC(=O)c1ccc(=O)n(Cc2ccc(Cl)cc2Cl)c1	n	n	n	n	n
O=C(N/N=C\C=C\c1ccco1)c1cc(-c2ccc3ccccc3c2)n[nH]1	17.8µM	n	n	u	n
CCOC(=O)CSc1c(-c2ccc(Cl)cc2)[nH]c2ccccc12	n	n	n	n	u
CCCC(=O)N1c2ccccc2C(=C2SC(C(=O)OC)=C(C(=O)OC)S2)C(=S)C1(C)C	n	u	n	n	n
Cc1cc(OCCCCN2C(=O)NC(C)(C)C2=O)cc(C)c1Cl	x	18µM	n	n	n
CCCCNC(=O)[C@@H]1CSC2c3ccc(OC)c(OC)c3C(=O)N21 (some centres not stated)	n	n	n	n	n
COc1cc(C(O)c2nc(-c3ccc(N(C)C)cc3)cs2)ccc1F (configuration not stated)	n	n	n	n	x
COc1ccc(N2CCN(C(c3cccs3)c3nnnn3C3CCCC3)CC2)cc1 (configuration not stated)	n	n	n	n	11µM
COc1ccccc1CC(=O)O/N=C(\N)c1ccccn1	n	u	n	n	n
c1ccc2sc(NCC3CCCO3)nc2c1 (configuration not stated)	n	n[0.397 µM]	n	n	n
COc1cccc(-c2cc(C(F)(F)F)nc(NCCc3ccccc3)n2)c1	x	n	n	n	x
Cc1cccc(NCc2ccc([N+](=O)[O-])s2)c1	n	u	n	n	n
SMILES	aSyn rescue	TDP-43 yeast inh	Abeta rescue	FUS yeast rescue	Mito fusion yeast
CC(C)c1ccc(NC(=O)C2Cc3c(-c4ccco4)ccnc3O2)cc1 (configuration not stated)	u	35µM	n	n	x
Cc1cccc(C)c1NC(=O)N1CCN(c2nc3ccccc3s2)CC1	n	u	n	n	n
COc1cccc(-n2cc(-c3ccc(F)cc3)[nH]c2=S)c1	n	11µM	u	n	n
O=C(Nc1ccc(Cl)cn1)C1C(c2ccccc2)C1(Cl)Cl (configuration not stated)	n	12.6µM	n	n	u
O=C(CCCCl)NC(=S)Nc1cc(C(F)(F)F)ccc1N1CCOCC1	n	12.6µM	u	n	n
CCOc1cc(/C=N/NC(=O)N/N=C/c2ccc(O)c(OCC)c2)ccc1O	n	n	n	n	x
Cc1ccc(-c2csc3ncnc(N4CCN(c5ccccc5O)CC4)c23)cc1	n	u	n	n	n
COc1cc(NC(=O)Nc2ccc3c(c2)OCO3)cc(OC)c1OC	n	n	n	n	n
COc1ccc(/C(N)=N/OC(=O)Cc2ccccc2OC)cc1	n	20µM	n	n	n
